The list is not random: actives were taken first. Their share in the collection is about 1.7%.
IkB signaling: suppresses IkB signaling in ABC-DLBCL reporter cells; AID 445; actives 0.04% (n = 110,000); Potency, µM (top dose mostly 57.1 µM); ABC-DLBCL IkBa-CBG/CBR dual luciferase ratio, 4 h; response scale: scaled: untreated 0%, proteasome inhibitor 100%; active = well fitted curve in the direction sought with a large enough effect in the signal ratio, not every such curve was filed as active; inconclusive = small, poorly fitted or top-dose-only effect, or a change in a side signal; the % refers to the signal ratio;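 also: the direction sought is a rising ratio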
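Curves were fitted separately to fusion (green), unfused (red) and ratio luminescence, then classed by r2, magnitude and activity. Cells: OCI-Ly3, 4 h compound plus doxycycline at 37C; 10 uM MG-132 defined full response.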
p53ts 32C tox: cytotoxicity in p53ts cells at permissive temperature; H1299-p53A138V at 32C, ATP luminescence viability, 24 h; Potency, µM (doses to about 46.1 µM), usual class: cytotoxic; actives 0.93% (n = 130,000); AID 924; also: nearly all actives have a fitted effect of over 55% in size
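Cells: H1299 p53ts (A138V), 600/well, pre-incubated 16–30 h at 37C. Cpd up to 46 uM, 24 h, 32C. Readout: ATPlite luminescence, 20 min RT. Normalization: DMSO vs tamoxifen 100 uM. AC50 by Hill equation.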
Imprint erasure: inducers of genomic imprint erasure in mouse ES cells; mouse ES Peg3-LacZ reporter, beta-gal luminescence, 40 h; Potency, µM (highest dose often 60.7 µM), usual class: activators; actives 0.02% (n = 110,000); AID 1948
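Each well holds 300 Peg3LacZ-Neo (maternal) female ES cells incubated 40 h at 37C, 5% CO2. LacZ is measured by BetaGlo luminescence, with AC50 and maximum efficacy derived from dose-response curves.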
p53ts 39C kill: cytotoxicity in p53ts cells at nonpermissive temperature; AID 902; Potency, µM (highest dose often 46.1 µM), usual class: cytotoxic; actives 1.5% (n = 130,000); H1299-p53A138V viability at 39C, ATP luminescence, 24 h; also: nearly all actives have a fitted effect of over 55% in size
Large screens that a line does not name were inactive. Unless noted, calls follow the shape of the dose curve; as a rule, active = well fitted curve in the direction sought with a large enough effect; inconclusive = small, poorly fitted or top-dose-only effect, or another doubt; inactive = no such curve, though single readings can be large; an effect the other way counts as inactive or inconclusive.

Cc1ccccc1C(=O)Nc1cc2c(cc1N1CCCCC1)n(C)c(=O)n2C	none
COc1cccc2oc(SC)cc(=O)c12	none (no result: IkB signaling, p53ts 32C tox, p53ts 39C kill)
COC(=O)Cc1c(C)nc2nc(-c3ccccc3)[nH]n2c1=O	none
CCN(CC)CCCC(C)Nc1c2ccc(Cl)cc2nc2ccc(OC)cc12 (centres undefined)	p53ts 32C tox 5µM, p53ts 39C kill 10µM (no result: IkB signaling)
N#Cc1c(C(F)(F)F)cc(-c2cccs2)nc1SCC(=O)Nc1cccc(Br)c1	IkB signaling inconclusive, p53ts 39C kill 12.6µM
CC(O)CCCCCCC/C=C/C=C/C(N)=O (centres undefined)	none (no result: IkB signaling, Imprint erasure)
CCCC(c1nnnn1Cc1cccs1)N1CCN(C2CCCC2)CC1 (centres undefined)	none
CC(C)c1ccc2oc(-c3cc(NC(=O)c4cccnc4)ccc3Cl)nc2c1	IkB signaling inconclusive, p53ts 32C tox 20µM, p53ts 39C kill inconclusive
COc1ccc(-c2cc(C(=O)N3CCCCC3)no2)cc1OC	IkB signaling inconclusive
COc1cc(/C=C(\C#N)c2nc3ccccc3[nH]2)ccc1OCc1cccc(C(F)(F)F)c1	p53ts 32C tox 12.6µM, p53ts 39C kill 3.16µM
COc1ccccc1-c1cc(=O)c2cccc(OC)c2o1	none (no result: IkB signaling)
Cc1[nH]n2c(=O)cc(C(C)(C)C)nc2c1-c1ccccc1	p53ts 39C kill inconclusive
Cc1ccc(C2=CC(c3ccccc3C)n3c(nc4ccccc43)N2)cc1 (centres undefined)	IkB signaling inconclusive, p53ts 32C tox inconclusive, p53ts 39C kill 5.01µM
CCc1ccc(-n2nc(CO)c(C(=O)NC)n2)cc1	p53ts 32C tox inconclusive, p53ts 39C kill 16µM
CCOc1ccc(NC(=O)c2ccc(N)cc2)cc1	IkB signaling inconclusive, p53ts 32C tox 12.6µM, p53ts 39C kill 12.6µM
CC(=NCc1ccco1)c1c(C)[nH]n(-c2nc3ccccc3s2)c1=O	IkB signaling inconclusive, p53ts 32C tox inconclusive, p53ts 39C kill 7.9µM
O=C(CS(=O)(=O)Cc1ccccc1)N1CCN(Cc2ccc3c(c2)OCO3)CC1	p53ts 32C tox 13µM, p53ts 39C kill 13µM
c1cnc(N2CCN(c3ncnc4c3oc3ccccc34)CC2)nc1	none
Cc1c(C(=O)O)cnc2cc(-c3ccc(Cl)cc3)nn12	IkB signaling inconclusive, p53ts 32C tox 10µM, p53ts 39C kill inconclusive
COc1ccc(C(=O)NCC(c2cccnc2)N2CCN(c3ccccc3)CC2)cc1OC (centres undefined)	p53ts 32C tox 10µM, p53ts 39C kill inconclusive
Cc1nn(C(=O)c2cccs2)c(N)c1-c1ccccc1	p53ts 32C tox 13µM, p53ts 39C kill inconclusive
CC(C)c1ccc(NS(=O)(=O)c2ccc3nc(-c4ccccc4)[nH]c3c2)cc1	IkB signaling inconclusive, p53ts 32C tox inconclusive, p53ts 39C kill 20µM
O=C1c2ccccc2NC(c2ccc3c(c2)OCCO3)N1c1ccc2c(c1)OCCO2 (centres undefined)	p53ts 32C tox 6.3µM, p53ts 39C kill 5µM
CNCC[C@H](Oc1ccccc1C)c1ccccc1	p53ts 39C kill 13µM (no result: Imprint erasure)
O=c1c2sc3ccccc3c2n(Cc2ccc(F)cc2)c(=O)n1Cc1ccco1	none
CC(C)(C)c1ccc(CSc2nc3c(c(=O)[nH]2)CCCC3)cc1	none
COc1ccc(CCNC(=O)c2cc(-c3ccc(C)cc3)nc3n[nH]c(-c4ccccc4)c23)cc1OC	none
COC(=O)[C@@]1(Cc2ccc(OC)cc2)[C@@H]2C(=CC(=O)[C@H]2CC(=O)C(=O)N2CCCC2)CN1C(=O)c1ccccc1	none (no result: IkB signaling)
N#C/C(=C(/N)Sc1ccc(N)cc1)c1ccccc1C(F)(F)F	none (no result: IkB signaling)
C=Cc1ccc(Cn2c(=O)n(-c3ccc(C)cc3)c(=O)c3c2c2cc(OC)ccc2n3C)cc1	p53ts 39C kill inconclusive
N#C/C(=C\c1ccc(O)c(O)c1)C(=O)OCCc1cccs1	none
CC(C)CCNC(=O)[C@@H](c1ccccc1)N1Cc2ccccc2C1=O	none
CCN1C(=O)[C@@H]2[C@H]3C(=CC[C@@H]2C1=O)C1(OCCCO1)[C@H]1O[C@@H]1[C@H]3O	none (no result: IkB signaling, Imprint erasure)
CC(C)=C1C(=O)C(c2ccccc2)=C2CN3C(=O)N(CCc4ccccc4)C(=O)[C@]3(C)[C@H]21	none (no result: IkB signaling)
COc1cc(OC)c(-c2cc(C(=O)NCc3ccc(F)cc3)c3c(-c4ccccc4)[nH]nc3n2)cc1OC	p53ts 32C tox 8.9µM, p53ts 39C kill inconclusive
COc1ccc(NC(=O)c2cc3ccccc3o2)cc1	IkB signaling inconclusive, p53ts 32C tox 15.8µM, p53ts 39C kill 15.8µM
CCOc1ccc(NC(=O)Cn2c(=O)n(-c3ccccc3)c(=O)c3ccc(C(=O)NCc4ccc5c(c4)OCO5)cc32)cc1	p53ts 32C tox inconclusive, p53ts 39C kill 12.6µM
